# Most compounds without a hit are left out; they make up all but 4.2% or so of the library.
# DAX1 inh = inhibitors of DAX1 repression of SF-1 activated StAR promoter | HEK293T StAR-luciferase reporter, SF-1/DAX-1 repression relief | inhibition, % at 6.8 µM | 370,000 tested, 1.1% active | AID 652010;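 active = inhibition above the mean over all tested compounds plus 3 SD, cut at about 3.6% in these data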;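 note: 0% = DAX-1 cells with DMSO and 100% = cells lacking DAX-1 with DMSO; higher inhibition means more luminescence from relief of DAX-1 repression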
# esBAF inh = SWI/SNF esBAF complex inhibition | 350,000 tested, 2% active | reporter increase, % at 12.5 µM | mouse ES cells, Bmi1-luciferase knock-in reporter, 24 h; 100% = twice the neutral-well signal; in the data active = activation above about 40%; inconclusive = no clear call, values can overlap the other calls;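 note: 0% = median of the plate's neutral control wells and 100% = double that signal; a rise in the Bmi1 reporter signal indicates esBAF inhibition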
# Wnt bcat act = Wnt/beta-catenin pathway activation | Wnt/beta-catenin reporter cell assay, activator, plate reader | activation, % at 9.35 µM | 300,000 tested, 1.2% active; in the data active = activation above about 30%, passing the limit was not always enough; inconclusive = no clear call, values can overlap the other calls;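 note: 0% = neutral control wells and 100% = positive control wells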
# hgDAF-12 ag = activates the H. glycines DAF-12 receptor ligand-binding domain; HEK293 GAL4-hgDAF12 UAS-luciferase reporter, agonist luminescence; normalized to butyrate control; activation, % at 6.8 µM; 370,000 tested, 1.8% active; AID 687014;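 active = activation above a cutoff set at the mean of all screened compounds plus 3 SD, cut at about 10% in these data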;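 note: 0% = DMSO wells and 100% = sodium butyrate wells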
# ssDAF-12 act = activators of S. stercoralis DAF-12 nuclear receptor; HEK293 ssDAF-12/GRIP1 lit1-tk-luc reporter, luminescence; % of 3 µM dafachronic acid response; activation, % at 6.8 µM; 370,000 tested, 1% active;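 active = activation above the mean over all tested compounds plus 3 SD, cut at about 0.9% in these data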;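 note: 0% = DMSO-only wells and 100% = 3 µM delta7-dafachronic acid wells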
# hcDAF12 agonist = H. contortus DAF-12 activation, primary screen; HEK293 hcDAF-12 lit1-tk-luc reporter, luminescence; 0% DMSO, 100% Δ7-dafachronic acid; activation, % at 6.8 µM; 370,000 tested, 1.4% active; AID 652067;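 active = activation above the mean of all tested compounds plus 3 SD, cut at about 5.5% in these data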;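 note: 100% = response to 3 µM Δ7-dafachronic acid high control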
# * hit, by the source's call; u = inconclusive; x = no result given.
SMILES,DAX1 inh,esBAF inh,Wnt bcat act,hgDAF-12 ag,ssDAF-12 act,hcDAF12 agonist
O=S(=O)(c1ccccc1)N1CCCCN2[C@H](CO)[C@H](c3ccc(C#Cc4cccnc4)cc3)[C@@H]2C1,x,-3,x,x,x,x
C[C@@H]1CCCCO[C@H](CN(C)CC2CCCCC2)[C@H](C)CN([C@H](C)CO)C(=O)c2cc(NC(=O)C3CCCCC3)ccc2O1,x,0,x,x,x,x
O=C(C[C@@H]1CC[C@@H](NS(=O)(=O)c2ccc(F)cc2)[C@H](CO)O1)NCCN1CCCCC1,x,-4,x,x,x,x
O=C(NC1CCCCC1)c1ccc([N+](=O)[O-])cc1,3.7*,74*,-3,6,1,1
O=C1NC[C@H](CCCCN2C[C@H](Cc3ccccc3)N(CC3CCCCC3)C(=O)C2=O)N(CCC2CCCCC2)C1=O,0,x,-2,1,1.4*,-1
Cc1ccc(C(=O)COC(=O)c2cccc(O)c2)s1,1,62*,40*,1,-1,0
CNc1oc(-c2ccccc2)nc1C#N,0,x,1,4,-1,0
O=C(Nc1cccc(C2=NCCN2)c1)Nc1cccc(C2=NCCN2)c1,0,45*,-4,0,-1,0
COCCCNC(=O)c1c(NC(=O)c2cccs2)sc2c1CCCC2,0,-3,-7,-2,-1,0
N#C/C(C(=O)N1CCOCC1)=C1/SC(Cc2ccccc2Cl)C(=O)N1c1ccccc1 (stereo not given),0,x,35*,-2,-2,0
Nc1nc(Nc2ccccc2)nc(N2CCCC2)c1[N+](=O)[O-],0,50*,21,6,0,0
Cc1ccc(S(=O)(=O)N(C)c2ccc(C(=O)NCCc3ccccc3)cc2)cc1,2,x,6,6,0.9*,1
CS(=O)(=O)N1CCc2cc(C(=O)OCC(=O)c3ccccc3)ccc21,0,51*,x,3,-1,3
C[C@@H]1CN([C@@H](C)CO)C(=O)c2cc(NS(C)(=O)=O)ccc2O[C@H]1CN(C)S(=O)(=O)c1cccs1,x,-8,x,x,x,x
CCc1ccc(Nc2nnc(SCC(=O)NCCN3C(=O)CSC3=O)s2)cc1,1,25,24,12*,0,2
C[C@@H]1CN([C@@H](C)CO)C(=O)Cc2cc(NS(=O)(=O)c3cn(C)cn3)ccc2O[C@@H]1CN(C)S(=O)(=O)c1ccc(F)cc1,x,-8,x,x,x,x
Cc1ccc(-c2nc3ccccc3s2)cc1NC(=O)c1cc(-n2cnnc2)ccc1Cl,2,37,-2,10*,-1,5
COc1ccccc1-c1nc(-c2ccc(Br)cc2)no1,1,54*,x,9,1.5*,5.8*
c1ccc(-c2ccccn2)nc1,2,5,-1,4,-1,-1
Cc1ccc(-c2noc(CN3CCCCC3)n2)cc1,1,34,x,6,0,2
CCOc1ccc(/C=C/C2=NNC(=O)CC2)cc1,1,9,12,11*,-2,2
C[C@@H]1CN([C@H](C)CO)C(=O)c2cc(C#Cc3ccc(F)cc3)cnc2O[C@H]1CN(C)S(C)(=O)=O,x,0,x,x,x,x
O=C(CCNC(=O)N1CC(=O)Nc2ccccc21)NCc1cccc(Cl)c1,4.4*,4,0,4,-1,0
CNC(=O)C[C@@H]1CC[C@H]2[C@H](COc3ccc(NC(=O)c4ccc(F)cc4)cc3C(=O)N2C)O1,x,9,x,x,x,x
COCC#Cc1ccc2c(c1)O[C@H](CN(C)CC1CCOCC1)[C@H](C)CN([C@H](C)CO)S2(=O)=O,x,1,x,x,x,x
SMILES,DAX1 inh,esBAF inh,Wnt bcat act,hgDAF-12 ag,ssDAF-12 act,hcDAF12 agonist
Cc1nn(-c2ccccc2)c2nc(N)c(C#N)c(-c3ccc(C(C)(C)C)cc3)c12,0,-3,-2,1,-1,4
NNC(=O)c1ccc(COc2ccc3c(c2)CCC3)cc1,-1,x,11,5,-2,0
O=C(Nc1ccc2c(c1)OCCO2)c1cc2sccc2n1Cc1ccccc1,-3,49*,1,-9,-2,-5
C[C@H](NC(=O)C[C@H]1CC[C@@H](NC(=O)C2CC2)[C@@H](CO)O1)c1ccccc1,x,-2,x,x,x,x
O=C(CCN1CCCCC1)NCC[C@@H]1CC[C@@H](NS(=O)(=O)c2cccc(F)c2)[C@@H](CO)O1,x,8,x,x,x,x
Nc1nc(SCc2ccccc2)ns1,1,50*,x,6,0,1
Cc1ccc(C)c(OCc2nc(-c3cccnc3)no2)c1,-2,16,x,2,-1,-1
COc1ccccc1CNC(=O)c1ccc(NC2=NC3CS(=O)(=O)CC3S2)cc1 (stereo not given),0,-6,3,10*,-1,1
COc1ccc(NC(=O)/C=C/c2ccco2)cn1,2,44*,u,9,-1,3
O=[N+]([O-])c1ccc2nc(-c3ccc(Cl)cc3)n(OCc3ccccc3)c2c1,3,68*,65*,9,0,2
Cc1nc(-c2ccc(NC(=O)C3CCCCC3)cc2)cs1,2,68*,x,10,0,2
Cc1ccc(C(=O)Nc2cccc(C(=O)N/N=C/c3ccc(O)cc3)c2)cc1,1,-22,-2,7,0,5.9*
COC(=O)Cc1c(OC)ccn(CCc2c[nH]c3ccccc23)c1=O,4.0*,32,10,10,0,5
O=S(=O)(c1cccs1)N1CCCCN2[C@H](CO)[C@H](c3ccc(Br)cc3)[C@@H]2C1,x,-5,x,x,x,x
O=C(NC1Cc2ccccc2C1)[C@@H]1[C@@H](CO)[C@@H]2Cn3c(cccc3=O)[C@@H]2N1C(=O)c1ccccn1,x,-2,x,x,x,x
O=C(Nc1cccc(F)c1)c1ccc2c(c1)OCCO2,2,40,-1,13*,1,6.3*
Cc1occc1C(=O)O/N=C(\N)c1ccc(Cl)cc1,0,64*,63*,5,1,3
O=C(/C=C/c1ccc2c(c1)OCO2)c1ccccn1,0,38*,-1,0,0,0
CCCN1C[C@@H](C)[C@@H](OC)CN(C)C(=O)c2ccc(NC(=O)c3cccc(OC)c3)cc2OC[C@H]1C,x,2,x,x,x,x
Cc1ccccc1CN1CCCCC(NC(=O)C2CCC2)C1=O (stereo not given),0,x,x,-1,1.9*,1
Cn1c(CN2CCCCC2)nc2cc(NC(=O)c3cccs3)ccc21,0,3,x,-3,-2,-1
C[C@H](CO)N1C[C@H](C)[C@@H](CN(C)C(=O)Nc2ccc(F)cc2)Oc2ccc(NS(=O)(=O)c3ccccc3)cc2C1=O,x,1,x,x,x,x
[O-][N+](=Cc1ccccc1)c1ccc(Cl)cc1,3,x,38*,2,0,3
COCc1cn(-c2nc3ccccc3s2)nn1,3,x,7,8,0,3
CCC(=O)Nc1ccc2c(c1)C(=O)N(C)[C@H]1CC[C@H](CC(=O)NCCc3ccncc3)O[C@H]1CO2,x,6,x,x,x,x
O=C(NCCSc1ccccc1)c1cccnc1,2,58*,x,6,0,3
COC(=O)c1ccc(N2CCC(C)CC2)c(N)c1,1,x,x,4,0,2

# Screening data: PubChem BioAssay, several laboratories
